Results filed as inconclusive are left out. A call without a number means that no potency is given here. A number with no mark means an inactive call. Activity calls are given as the source filed them. The call rests on the fitted dose curve; in most records, active means well fitted activation curve with a large enough effect; inconclusive means small, poorly fitted or top-dose-only effect; inactive means flat fitted curve, though single readings scatter.
test: Primary redox qHTS assay for identification of artifact compounds. (AID 1845223); conditions: Amplex Red/HRP redox cycling with DTT, fluorescence; series mostly up to 53.8 µM
How it was run: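 Redox-cycling detection via DTT (250 uM final) oxidation coupled to Amplex Red (25 uM)/HRP (250 mU/mL) in HBSS. 15 min preincubation plus 30 min after DTT, room temperature. Ex/Em 525/598 nm; 4-parameter Hill fit against DMSO and 10 uM DA3003.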

SMILES	redox activity (% of DA3003)	Potency
CC1(C)CC[C@]2(C(=O)O[C@@H]3O[C@H](CO)[C@@H](O)[C@H](O)[C@H]3O)CC[C@]3(C)C(=CCC4[C@@]5(C)CC[C@H](O[C@@H]6O[C@H](C(=O)O)[C@@H](O[C@@H]7O[C@H](CO)[C@@H](O)[C@H](O)[C@H]7O)[C@H](O)[C@H]6O)C(C)(C)C5CC[C@]43C)C2C1 (some centres undefined)	3.95% [at 11.5 µM]	–
C=C(C)C1Cc2c(ccc3c2OCC(c2ccc(O)cc2O)C3)O1 (centres undefined)	–	inactive
C=CC1(C)CC2CCC3C(C)(C(=O)O)CCCC3(C)C2=CC1=O (centres undefined)	–	inactive
COC(=O)C1=CO[C@@H](O[C@@H]2O[C@H](CO)[C@@H](O)[C@H](O)[C@H]2O)[C@@H]2C(C)CC(=O)[C@]12O (some centres undefined)	–	inactive
CC1(C)CC2C(O)C3=C(CC(C)(O)C2C1)C(=O)OC3 (centres undefined)	–	inactive
CC(C)C1C(OC(=O)/C=C/c2ccccc2)CC2(C)OC2CCC2(C)OC2C1O (centres undefined)	–	inactive
COc1c2cc(c(O[C@@H]3O[C@H](CO)[C@@H](O)[C@H](O)[C@H]3O)c1OC)CCCCC(O)CCc1ccc(O)c-2c1 (some centres undefined)	–	inactive
COc1cc(/C=C/c2ccccc2)c(C(=O)O)c(O)c1CC=C(C)C	–	inactive
CC(C)C1(O)NC(=O)C(CC2(O)c3ccccc3N3C(=O)C(C)(C)NC32)n2c1nc1ccccc1c2=O (centres undefined)	–	inactive
CC(=O)OC12CC(C)C(OC(=O)c3ccccc3)C1/C=C(/C)C(OC(=O)c1ccccc1)CC(=O)C(C)(C)/C=C/C(C)C2=O (centres undefined)	–	inactive
COc1cc(C2Oc3c(OC)cc(/C=C/C(=O)OC4CC(O)(C(=O)O)CC(O)C4O)cc3C2CO)ccc1O (centres undefined)	–	inactive
O=C(/C=C/c1ccc(O)cc1)O[C@@H]1C[C@@](O)(C(=O)O)C[C@@H](O)[C@@H]1O	–	inactive
COc1cc([C@H]2OC[C@](O)(Cc3ccc(O[C@@H]4O[C@H](CO)[C@@H](O)[C@H](O)[C@H]4O)c(OC)c3)[C@@H]2CO)ccc1O	–	inactive
O=C(/C=C/c1ccc(O)c(O)c1)O[C@@H]1[C@@H](O)[C@H](OC2CCCCC2O)O[C@H](CO)[C@H]1O (some centres undefined)	–	inactive
COC(=O)C[C@@H]1C(C(=O)O)=CO[C@@H](O[C@@H]2O[C@H](CO)[C@@H](O)[C@H](O)[C@H]2O)/C1=C\COC(=O)/C=C/c1ccc(O)c(OC)c1	–	inactive
O=C(CCCCC1CCCCC1)N1CCC(c2cnc[nH]2)CC1	–	inactive
C/C=C1\[C@H](O[C@@H]2O[C@H](CO)[C@@H](O)[C@H](O)[C@H]2O)OC=C(C(=O)O)[C@H]1CC(=O)OCCc1ccc(O)cc1	–	inactive
COc1cc2c(cc1O)CC(O)(CO)C(CO)C2c1ccc(OC2OC(CO)C(O)C(O)C2O)c(OC)c1 (centres undefined)	–	inactive
C=C1C(OC(C)=O)[C@@]23CCC4[C@](C)(C(=O)O)CCC[C@@]4(C)[C@]2(O)CC[C@H]1C3 (some centres undefined)	–	inactive
COCCCc1sc(-c2ccccc2)nc1C(=O)Nc1ccccc1-c1nc2cc(CN3CCCC3)cnc2s1	–	inactive

SMILES	redox activity (% of DA3003)	Potency
C=C(CO)C(=O)O[C@H]1C[C@@]23O[C@@H]2CC/C(=C/[C@H]2OC(=O)C(=C)[C@H]12)CO[C@H]3O	–	inactive
C=C(C(=O)O)C1CC(O)C2(C)CCCC(C)(O)C2C1 (centres undefined)	–	inactive
COC(=O)C1=COC(OC2OC(CO)C(O)C(O)C2O)C2C(COC(=O)/C=C/c3ccc(O)cc3)C(O)C(O)C12 (centres undefined)	–	inactive
COc1cc(C2OCC3(O)C(c4ccc(O[C@@H]5O[C@H](CO)[C@@H](O)[C@H](O)[C@H]5O)c(OC)c4)OCC23O)ccc1O (some centres undefined)	–	inactive
O=C(Nc1cc(-c2ccccc2)nn1-c1ccccc1F)c1ccc([N+](=O)[O-])cc1	–	inactive
Oc1ccc2c(-c3c(-c4ccccn4)nn4c3CCC4)ccnc2c1	–	inactive
CCOC(=O)COc1ccc2c(c1)C[C@@H](NC[C@H](O)c1cccc(Cl)c1)CC2	–	inactive
COC(=O)C(Cc1ccccc1)NC(=O)c1ccccc1 (centres undefined)	–	inactive
OC[C@H]1O[C@@H](OCCc2ccccc2)[C@H](O[C@@H]2OC[C@@H](O)[C@H](O)[C@H]2O)[C@@H](O)[C@@H]1O	–	inactive
Fc1cccc(CN(C2=NCCN2)c2c(Cl)cccc2Cl)c1	–	inactive
C=C1CC[C@@H]2[C@@](C)(CO[C@@H]3O[C@H](CO)[C@@H](O)[C@H](O)[C@H]3O)[C@H](O)CC[C@@]2(C)[C@@H]1CC/C(C)=C/CO[C@@H]1O[C@H](CO)[C@@H](O)[C@H](O)[C@H]1O	–	inactive
C=C1CCC2[C@](C)(CCC[C@]2(C)C(=O)O)[C@H]1CC/C(C)=C/C(=O)OC (some centres undefined)	–	inactive
COC(=O)C(CC1(O)c2ccccc2N2C(=O)C(C)(C)N(O)C21)n1cnc2ccccc2c1=O (centres undefined)	–	inactive
C=C1CCC2C(C)(C)CCC[C@]2(C)[C@H]1CC/C(C)=C/C(=O)O (some centres undefined)	–	inactive
Fc1ccccc1-c1nc2ccn(Cc3ccc(-c4ccc(C(F)(F)F)cc4C(F)(F)F)nn3)cc-2n1	–	inactive
CC(=O)c1[nH]cc(CCC(=O)O)c1CC(=O)O	–	inactive
C/C=C/C=C/C=C/C(=O)O[C@@H]1[C@@H](OC)C2=C(C(=O)N(C(CCC(=O)O)C(=O)O)C2)[C@@]2(C)CCCC(C)(C)[C@H]12 (some centres undefined)	–	inactive
C=C(C)[C@@H]1CC[C@]2(C(=O)O)CC[C@]3(C)C(CCC4[C@]5(C)C(CC[C@]43C)C(C)(C)[C@@H](O)[C@@H]5C(=O)O)C12 (some centres undefined)	–	inactive
COc1ccc(CC(=O)NCc2ccccc2-c2ccccc2C(=O)NCCc2cccnc2)cc1	–	inactive
